According to PubChem BioAssay (Tox21):
Inconclusive results are not listed. Activity calls are given as the source filed them. The call rests on the fitted dose curve; in most records, active means well fitted curve in the direction sought with a large enough effect in the repeat runs; inconclusive means weak or mixed curves; inactive means no such curve, though single readings can be large; an effect the other way counts as inactive or inconclusive.

Assays:
[1] = A CellTox Green Cytotoxicity Assay to monitor cytotoxicity in HEK293 cells - 40 hour (AID 1224871); further: nearly all actives have a fitted effect of over 45% in size
Procedure, shortened: (§1)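 Cytotoxicity was tracked continuously in HEK293 cells by a DNA-binding dye excluded from viable cells. Compounds were transferred in DMSO 5 h after seeding; fluorescence was recorded at intervals up to 40 h.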

[2] = qHTS RealTime-Glo MT Cell Viability Assay in HEK293 cells - 16 hour (AID 1224872); further: top concentration of the series differs between compounds; nearly all actives have a fitted effect of over 50% in size
Procedure, shortened: (§2)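 HEK293 cells were seeded at 600 cells/well together with NanoLuc luciferase and cell-permeant prosubstrate, preincubated 5 h at 37 C/5% CO2, then given compound in DMSO by pintool. Luminescence from viable-cell prosubstrate reduction was read repeatedly over 40 h.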

[3] = qHTS RealTime-Glo MT Cell Viability Assay in HepG2 cells - 8 hour (AID 1224873); further: nearly all actives have a fitted effect of over 55% in size
Procedure, shortened: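 Real-time viability: cells seeded at 600 per well together with NanoLuc and cell-permeant prosubstrate, compounds added after 5 h incubation. Luminescence tracked at 0, 8, 16, 24, 32 and 40 h of exposure.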

[4] = qHTS RealTime-Glo MT Cell Viability Assay in HEK293 cells - 40 hour (AID 1224874); conditions: RealTime-Glo luminescence; max response: stronger effect = lower value; further: nearly all actives have a fitted effect of over 50% in size
Procedure, shortened: (§3)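 Nonlytic bioluminescent viability monitoring. HEK293 at 600 cells/well with reagent; 5 h settle; compound transfer by pintool; plates held at 37 C and read at set time points.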

[5] = A CellTox Green Cytotoxicity Assay to monitor cytotoxicity in HEK293 cells - 24 hour (AID 1224875); further: series mostly up to about 77 µM; nearly all actives have a fitted effect of over 45% in size
Procedure, shortened: as §1

[6] = A CellTox Green Cytotoxicity Assay to monitor cytotoxicity in HepG2 cells - 16 hour (AID 1224876); further: nearly all actives have a fitted effect of over 45% in size
Procedure, shortened: (§4)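 Real-time, homogeneous cytotoxicity readout: dead-cell DNA staining by CellTox Green in HepG2 monolayers, fluorescence measured at timed intervals up to 40 h of continuous compound exposure.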

[7] = qHTS RealTime-Glo MT Cell Viability Assay in HepG2 cells - 32 hour (AID 1224877); further: nearly all actives have a fitted effect of over 55% in size
Procedure, shortened: (§5)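 HepG2 cells were seeded at 600 cells/well together with NanoLuc luciferase and a cell-permeant prosubstrate, preincubated 5 h at 37 C/5% CO2, then pin-dosed with compounds in DMSO. Nonlytic luminescence from viable cells was read at each time point.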

[8] = A CellTox Green Cytotoxicity Assay to monitor cytotoxicity in HepG2 cells - 24 hour (AID 1224878); further: nearly all actives have a fitted effect of over 45% in size
Procedure, shortened: as §4

[9] = A CellTox Green Cytotoxicity Assay to monitor cytotoxicity in HepG2 cells - 40 hour (AID 1224879); further: nearly all actives have a fitted effect of over 40% in size
Procedure, shortened: as §4

[10] = qHTS RealTime-Glo MT Cell Viability Assay in HEK293 cells - 0 hour (AID 1224880)
Procedure, shortened: as §3

[11] = A CellTox Green Cytotoxicity Assay to monitor cytotoxicity in HEK293 cells - 32 hour (AID 1224881); further: nearly all actives have a fitted effect of over 40% in size
Procedure, shortened: as §1

[12] = A CellTox Green Cytotoxicity Assay to monitor cytotoxicity in HepG2 cells - 0 hour (AID 1224882); further: nearly all actives have a fitted effect of over 35% in size
Procedure, shortened: as §4

[13] = A CellTox Green Cytotoxicity Assay to monitor cytotoxicity in HepG2 cells - 32 hour (AID 1224883); further: nearly all actives have a fitted effect of over 50% in size
Procedure, shortened: as §4

[14] = A CellTox Green Cytotoxicity Assay to monitor cytotoxicity in HEK293 cells - 8 hour (AID 1224884); further: nearly all actives have a fitted effect of over 35% in size
Procedure, shortened: as §1

[15] = qHTS RealTime-Glo MT Cell Viability Assay in HepG2 cells - 16 hour (AID 1224885); further: nearly all actives have a fitted effect of over 50% in size
Procedure, shortened: as §5

[16] = qHTS RealTime-Glo MT Cell Viability Assay in HEK293 cells - 24 hour (AID 1224886)
Procedure, shortened: as §2

[17] = qHTS RealTime-Glo MT Cell Viability Assay in HEK293 cells - 8 hour (AID 1224887)
Procedure, shortened: as §3

[18] = A CellTox Green Cytotoxicity Assay to monitor cytotoxicity in HEK293 cells - 16 hour (AID 1224888); further: nearly all actives have a fitted effect of over 35% in size
Procedure, shortened: as §1

[19] = qHTS RealTime-Glo MT Cell Viability Assay in HepG2 cells - 0 hour (AID 1224889); further: nearly all actives have a fitted effect of over 50% in size
Procedure, shortened: as §5

[20] = A CellTox Green Cytotoxicity Assay to monitor cytotoxicity in HepG2 cells - 8 hour (AID 1224890); further: nearly all actives have a fitted effect of over 45% in size
Procedure, shortened: as §4
On the % scale 0 is the no-effect control and ±100 the full control effect.

Cc1ncc(CO)c(CN)c1O
inactive: Potency [1] | Potency [2] | outcome [3] | max response [4] 4.15% | Potency [5] | Potency [6] | Potency [7] | Potency [8] | Potency [9] | outcome [10] | Potency [11] | Potency [12] | Potency [13] | Potency [14] | outcome [15] | Potency [16] | Potency [17] | Potency [18] | Potency [19] | Potency [20]

CCCCCCCCCC#N
inactive: Potency [1] | Potency [2] | outcome [3] | max response [4] 0.388% | Potency [5] | Potency [6] | Potency [7] | Potency [8] | Potency [9] | outcome [10] | Potency [11] | Potency [12] | Potency [13] | Potency [14] | outcome [15] | Potency [16] | Potency [17] | Potency [18] | Potency [19] | Potency [20]

CC(CNC1CCCCC1)OC(=O)c1ccccc1 (stereo unspecified)
inactive: Potency [1] | Potency [2] | outcome [3] | max response [4] -9.26% | Potency [5] | Potency [6] | Potency [7] | Potency [8] | Potency [9] | outcome [10] | Potency [11] | Potency [12] | Potency [13] | Potency [14] | outcome [15] | Potency [16] | Potency [17] | Potency [18] | Potency [19] | Potency [20]

O=C1N(c2ccccc2)c2ccccc2C1(Cc1ccncc1)Cc1ccncc1
inactive: Potency [1] | Potency [2] | outcome [3] | max response [4] 5.52% | Potency [5] | Potency [6] | Potency [7] | Potency [8] | Potency [9] | outcome [10] | Potency [11] | Potency [12] | Potency [13] | Potency [14] | outcome [15] | Potency [16] | Potency [17] | Potency [18] | Potency [19] | Potency [20]

C=C(C)C(=O)OCCOP(=O)(O)O
inactive: Potency [1] | Potency [2] | outcome [3] | max response [4] 13.8% | Potency [5] | Potency [6] | Potency [7] | Potency [8] | Potency [9] | outcome [10] | Potency [11] | Potency [12] | Potency [13] | Potency [14] | Potency [16] | Potency [17] | Potency [18] | Potency [19] | Potency [20]

N#Cc1ccc(C(c2ccc(C#N)cc2)n2cncn2)cc1
inactive: Potency [1] | Potency [2] | outcome [3] | max response [4] -0.518% | Potency [5] | Potency [6] | Potency [7] | Potency [8] | Potency [9] | outcome [10] | Potency [11] | Potency [12] | Potency [13] | Potency [14] | outcome [15] | Potency [16] | Potency [17] | Potency [18] | Potency [19] | Potency [20]

CC(Oc1c(Cl)cccc1Cl)C1=NCCN1 (stereo unspecified)
inactive: Potency [1] | Potency [2] | outcome [3] | max response [4] -8.42% | Potency [5] | Potency [6] | Potency [7] | Potency [8] | Potency [9] | outcome [10] | Potency [11] | Potency [12] | Potency [13] | Potency [14] | outcome [15] | Potency [16] | Potency [17] | Potency [18] | Potency [19] | Potency [20]

CCc1cc(Cl)c(OC)c(C(=O)NC[C@@H]2CCCN2CC)c1O
inactive: Potency [1] | Potency [2] | outcome [3] | max response [4] -13.1% | Potency [5] | Potency [6] | Potency [7] | Potency [8] | Potency [9] | outcome [10] | Potency [11] | Potency [12] | Potency [13] | Potency [14] | outcome [15] | Potency [16] | Potency [17] | Potency [18] | Potency [19] | Potency [20]

O=C(CCCl)NCc1ccccc1
inactive: Potency [1] | Potency [2] | outcome [3] | max response [4] -3.01% | Potency [5] | Potency [6] | Potency [7] | Potency [8] | Potency [9] | outcome [10] | Potency [11] | Potency [12] | Potency [13] | Potency [14] | outcome [15] | Potency [16] | Potency [17] | Potency [18] | Potency [19] | Potency [20]

CC(=O)OC(C)OC(C)=O
inactive: Potency [1] | Potency [2] | outcome [3] | max response [4] 0.965% | Potency [5] | Potency [6] | Potency [7] | Potency [8] | Potency [9] | outcome [10] | Potency [11] | Potency [12] | Potency [13] | Potency [14] | Potency [16] | Potency [17] | Potency [18] | Potency [19] | Potency [20]

COC(C)CCO (stereo unspecified)
inactive: Potency [1] | Potency [2] | outcome [3] | max response [4] 6.13% | Potency [5] | Potency [6] | Potency [7] | Potency [8] | Potency [9] | outcome [10] | Potency [11] | Potency [12] | Potency [13] | Potency [14] | Potency [16] | Potency [17] | Potency [18] | Potency [19]

CN(C)CC[C@@H](c1ccc(Cl)cc1)c1ccccn1
inactive: Potency [1] | Potency [2] | outcome [3] | max response [4] -0.584% | Potency [5] | Potency [6] | Potency [7] | Potency [8] | Potency [9] | outcome [10] | Potency [11] | Potency [12] | Potency [13] | Potency [14] | outcome [15] | Potency [16] | Potency [17] | Potency [18] | Potency [19] | Potency [20]

C=Cc1ccccc1
inactive: Potency [1] | Potency [2] | outcome [3] | max response [4] 10.3% | Potency [5] | Potency [6] | Potency [7] | Potency [8] | Potency [9] | outcome [10] | Potency [11] | Potency [12] | Potency [13] | Potency [14] | outcome [15] | Potency [16] | Potency [17] | Potency [18] | Potency [19] | Potency [20]

CC(C)(C)C1CCCCC1=O (stereo unspecified)
inactive: Potency [1] | Potency [2] | outcome [3] | max response [4] 10.3% | Potency [5] | Potency [6] | Potency [7] | Potency [8] | Potency [9] | outcome [10] | Potency [11] | Potency [12] | Potency [13] | Potency [14] | outcome [15] | Potency [16] | Potency [17] | Potency [18] | Potency [19] | Potency [20]
